Test results taken from ChEMBL document CHEMBL5308504, “Tm Shift (DSF) assay results for EUbOPEN Chemogenomics Library” (2023).
Values joined by “and” are separate entries in the source; they are usually repeats but may differ in a detail not shown here. Identical values can stand only once.

Legend:
Conditions in all cases: Compound concentration 20.0 uM, Protein concentration 2.0 uM, Result type QC Liability
[1] = target: Tyrosine-protein kinase ABL1 (Homo sapiens) (UniProt P00519)
[2] = target: Cyclin-dependent kinase 2 (Homo sapiens) (UniProt P24941)
[3] = target: Casein kinase I isoform delta (Homo sapiens) (UniProt P48730)
[4] = target: Glycogen synthase kinase-3 beta (Homo sapiens) (UniProt P49841)
[5] = target: Mitogen-activated protein kinase 1 (Homo sapiens) (UniProt P28482)
[6] = target: T1, Aurora kinase A (Homo sapiens) (UniProt O14965)
T1 sequence (whole entry): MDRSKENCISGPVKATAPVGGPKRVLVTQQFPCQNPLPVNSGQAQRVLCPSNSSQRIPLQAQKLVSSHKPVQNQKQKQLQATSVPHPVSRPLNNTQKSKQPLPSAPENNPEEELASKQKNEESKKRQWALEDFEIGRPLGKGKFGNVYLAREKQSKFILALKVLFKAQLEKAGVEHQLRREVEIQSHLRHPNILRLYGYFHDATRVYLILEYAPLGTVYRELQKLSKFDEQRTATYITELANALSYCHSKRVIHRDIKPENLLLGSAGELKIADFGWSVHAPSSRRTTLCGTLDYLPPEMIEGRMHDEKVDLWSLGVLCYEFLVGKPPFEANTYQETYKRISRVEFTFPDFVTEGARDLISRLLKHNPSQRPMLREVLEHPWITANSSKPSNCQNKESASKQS

Chain of Glycogen synthase kinase-3 beta (Homo sapiens) (P49841 whole entry, looked up): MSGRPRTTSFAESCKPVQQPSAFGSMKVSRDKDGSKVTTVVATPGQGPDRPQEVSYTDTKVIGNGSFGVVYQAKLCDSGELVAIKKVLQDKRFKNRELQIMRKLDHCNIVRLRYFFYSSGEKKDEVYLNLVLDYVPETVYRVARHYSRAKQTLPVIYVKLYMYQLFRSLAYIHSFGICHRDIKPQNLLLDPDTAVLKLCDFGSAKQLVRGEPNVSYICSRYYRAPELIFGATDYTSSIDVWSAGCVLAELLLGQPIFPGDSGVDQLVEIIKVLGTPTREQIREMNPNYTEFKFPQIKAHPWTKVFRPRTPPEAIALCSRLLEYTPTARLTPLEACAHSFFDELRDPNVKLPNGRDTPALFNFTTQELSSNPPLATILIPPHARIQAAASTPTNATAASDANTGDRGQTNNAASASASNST
Chain of Mitogen-activated protein kinase 1 (Homo sapiens) (P28482 whole entry): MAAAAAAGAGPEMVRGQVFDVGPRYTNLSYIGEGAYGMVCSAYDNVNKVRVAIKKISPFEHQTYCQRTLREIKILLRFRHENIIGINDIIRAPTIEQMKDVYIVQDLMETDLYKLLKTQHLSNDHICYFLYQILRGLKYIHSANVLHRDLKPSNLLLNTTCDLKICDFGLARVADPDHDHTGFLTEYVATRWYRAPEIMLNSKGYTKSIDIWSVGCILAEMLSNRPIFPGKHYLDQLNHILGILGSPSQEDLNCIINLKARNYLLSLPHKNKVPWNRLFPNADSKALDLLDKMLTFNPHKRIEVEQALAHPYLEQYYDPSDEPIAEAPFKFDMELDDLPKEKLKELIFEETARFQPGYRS
Chain of Tyrosine-protein kinase ABL1 (Homo sapiens) (P00519 whole entry): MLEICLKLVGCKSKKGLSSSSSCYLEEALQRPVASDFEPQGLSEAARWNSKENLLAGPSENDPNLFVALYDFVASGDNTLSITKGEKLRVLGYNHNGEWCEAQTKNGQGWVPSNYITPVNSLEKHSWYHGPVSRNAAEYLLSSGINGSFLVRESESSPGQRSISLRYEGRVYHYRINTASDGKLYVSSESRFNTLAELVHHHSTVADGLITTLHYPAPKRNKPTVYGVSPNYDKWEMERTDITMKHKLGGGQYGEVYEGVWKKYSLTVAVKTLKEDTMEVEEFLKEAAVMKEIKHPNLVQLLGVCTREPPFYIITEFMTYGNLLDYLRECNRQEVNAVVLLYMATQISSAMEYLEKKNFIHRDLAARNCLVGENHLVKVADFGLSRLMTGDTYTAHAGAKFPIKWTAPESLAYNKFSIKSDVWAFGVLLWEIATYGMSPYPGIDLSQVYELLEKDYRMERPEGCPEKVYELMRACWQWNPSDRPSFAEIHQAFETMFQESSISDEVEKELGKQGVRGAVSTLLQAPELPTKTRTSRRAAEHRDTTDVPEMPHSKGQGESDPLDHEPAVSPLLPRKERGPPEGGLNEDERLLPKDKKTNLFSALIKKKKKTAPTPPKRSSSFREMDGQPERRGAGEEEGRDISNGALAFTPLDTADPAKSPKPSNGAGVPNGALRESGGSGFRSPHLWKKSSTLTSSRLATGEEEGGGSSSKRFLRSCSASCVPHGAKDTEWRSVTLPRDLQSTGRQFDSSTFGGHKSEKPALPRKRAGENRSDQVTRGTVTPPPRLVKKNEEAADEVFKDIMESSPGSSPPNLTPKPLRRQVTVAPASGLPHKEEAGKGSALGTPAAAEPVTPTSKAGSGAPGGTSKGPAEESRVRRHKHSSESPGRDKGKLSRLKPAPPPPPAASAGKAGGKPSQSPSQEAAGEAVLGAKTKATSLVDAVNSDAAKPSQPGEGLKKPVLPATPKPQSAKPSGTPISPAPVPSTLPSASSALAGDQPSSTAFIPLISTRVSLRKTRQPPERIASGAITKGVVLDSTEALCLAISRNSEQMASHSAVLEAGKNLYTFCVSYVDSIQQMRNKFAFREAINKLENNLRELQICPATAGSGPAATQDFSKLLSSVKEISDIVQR
Chain of Casein kinase I isoform delta (Homo sapiens) (P48730 whole entry, looked up, canonical isoform): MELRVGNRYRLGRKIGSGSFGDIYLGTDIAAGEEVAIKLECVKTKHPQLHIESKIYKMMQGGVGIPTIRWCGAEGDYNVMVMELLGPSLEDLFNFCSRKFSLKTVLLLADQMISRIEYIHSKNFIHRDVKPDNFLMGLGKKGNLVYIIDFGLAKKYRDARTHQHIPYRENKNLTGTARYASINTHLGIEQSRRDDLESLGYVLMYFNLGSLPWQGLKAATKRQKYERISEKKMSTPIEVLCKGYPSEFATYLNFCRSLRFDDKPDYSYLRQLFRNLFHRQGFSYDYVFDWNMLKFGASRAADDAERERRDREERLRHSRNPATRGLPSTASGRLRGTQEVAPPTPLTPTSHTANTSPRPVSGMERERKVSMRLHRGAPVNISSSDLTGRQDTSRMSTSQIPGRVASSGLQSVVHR

SMILES	ΔTm [1]	ΔTm [2]	ΔTm [3]	ΔTm [4]	ΔTm [5]	ΔTm [6]
COc1cc(-c2cn[nH]c2)ccc1C(=O)Nc1ccc2c(c1)CCNCC2	0.96 °C	0.47 °C	0.7 °C	-0.7 °C	0.38 °C	0.13 °C
CCn1c(-c2nonc2N)nc2ccccc21	0.33 °C	0.64 °C	0.5 °C	4.22 °C	0.41 °C	1.84 °C
CCC(=O)N[C@H]1CC[C@@H](C(=O)N(C)c2ccc(-c3nc4ccccc4o3)cc2)C1	0.73 °C	0.83 °C	0.61 °C	-0.48 °C	0.13 °C	0.03 °C
Cc1cc(=O)oc2cc(NC(=O)[C@H](Cc3ccc(I)cc3)NC(=O)[C@H]3N[C@@H]4CC[C@H]3C4)ccc12	0 °C	-0.62 °C	0.37 °C	-0.08 °C	0.09 °C	-0.48 °C
NC(=O)c1ccccc1Nc1nc(-c2ccc(N3CCOCC3)cc2)cc2ncccc12	7.91 °C	1.53 °C	3.01 °C	2.43 °C	0.67 °C	10.1 °C
CNC(=O)c1ccc(C)c(-n2c(C)cc(OCc3ccc(F)cc3F)c(Br)c2=O)c1	-0.5 °C	-0.88 °C	-0.45 °C	-1.44 °C	-0.46 °C	-1.48 °C
CNc1nc(Nc2ccc(C(=O)N3CCOCC3)cc2OC)ncc1Cl	0.4 °C	0.09 °C	-0.01 °C	-0.95 °C	0.36 °C	3.14 °C
Cc1cc2c(-c3ccco3)cnc(N[C@@H]3CCN(C)C[C@H]3C(=O)NC3CCCCC3)c2[nH]c1=O	0.07 °C	0.91 °C	-0.09 °C	-0.51 °C	0.54 °C	0.79 °C
CN(C)C(=O)Cn1cc(-c2ccc(-c3cncc4ccccc34)cc2)cn1	3.4 °C	0.46 °C	1.89 °C	0.72 °C	-0.64 °C	2.96 °C
CNc1ncc2cc(-c3ccc(-c4ncccc4F)cc3Cl)c(=O)n(C[C@H]3OC[C@H](N)CO3)c2n1	4.27 °C	1.01 °C	0.79 °C	-0.51 °C	3.43 °C	4.87 °C
Cn1c(C2(NC(=O)c3ccc4c(C5CCCC5)c(-c5ncc(Br)cn5)n(C)c4c3)CCC2)nc2ccc(/C=C/C(=O)O)cc21	-0.54 °C and 0.85 °C	-2.05 °C and -1.62 °C	-3.08 °C and -1.06 °C	-3.92 °C and -2.25 °C	-2.08 °C and -0.58 °C	-1.12 °C and -3.19 °C
CC1CN(CC(=O)N2CC(C)(C)c3nc(CO)c(Cc4ccc(F)cc4)cc32)C(CN2CCOCC2C)CN1 (stereo not drawn)	0.01 °C	0.68 °C	0.32 °C	-1.07 °C	0.17 °C	-1.32 °C
CCn1c(CNC(=O)c2ncc(C)nc2N)[n+](CC)c2ccc(C(=O)N(C)CCN(C)C)cc21	0.1 °C	0.39 °C	0.2 °C	-0.02 °C	0.08 °C	-0.29 °C
O=C(Nc1ccc(-n2nc(-c3cccnc3)cc2C(F)(F)F)cn1)c1ccc(-c2ccccc2)c(F)c1	-0.47 °C	-0.05 °C	-0.18 °C	-0.91 °C	0.06 °C	0.04 °C
CN1C(=O)[C@@H](NC(=O)c2cc(Cc3ccccc3)on2)COc2ccccc21	-2.16 °C	-0.24 °C	-4.18 °C	-4.43 °C	-1.79 °C	-1.24 °C
COc1cnccc1Nc1nc(-c2nn(Cc3c(F)cc(OCCO)cc3F)c3ccccc23)ncc1OC	-0.43 °C	-0.62 °C	-2.9 °C	-5.93 °C	-0.07 °C	-1.95 °C
CC(C)(O)CNC(=O)N1C(=O)N(c2cccc(C(F)(F)F)c2)C2=C(C(=O)CC2)[C@H]1c1ccc(C#N)cc1	0.05 °C	0.79 °C	0.12 °C	0.33 °C	-0.03 °C	0.08 °C
CCC(C(=O)Nc1ccc(-c2cc3ccccc3s2)c(C(N)=O)c1)c1nccs1 (stereo not drawn)	0.88 °C	0.25 °C	0.47 °C	0.69 °C	0.41 °C	0.34 °C
